Measurements taken from ChEMBL document CHEMBL4513216, “Probing the Open Global Health Chemical Diversity Library for Multistage-Active Starting Points for Next-Generation Antimalarials” (ACS Infect Dis, 2020).
Among all 68,000 compounds or so, about 2,700 (4%) showed an effect of 50% or more. Only a selection was taken, and strong results are over-represented in it overall.

test system: Plasmodium berghei; assay: Screen against P. berghei liver stage (PbLuc), transformed with Luciferase, at 2uM; assay type: functional, HepG2; settings: tested at 2 uM

SMILES	INHIBITION [%]
CCCS(=O)(=O)N1CCC2(CCC(=O)N(CCc3ccccc3)C2)CC1	15.56
Cc1cc(C(=O)N2CCC3(C2)CN(c2ccsc2)C(=O)CN3C)[nH]n1 (stereo not drawn)	13.04
Cc1ccc(C(=O)N2CC(C(N)=O)O[C@H](C)C2)c(F)c1 (stereo partly drawn)	-41.96
CN(Cc1ccc(F)cc1)CC1(O)CCN(C(=O)c2cccs2)C1 (stereo not drawn)	-27.04
COc1cccnc1NC(=O)c1ccc(COCC(F)(F)F)cc1	-14.46
Cc1noc(C)c1CN(C)CC(c1cccs1)N1CCOCC1 (stereo not drawn)	43.7
COc1cccc(CC(=O)N2CCCC2c2nc(C)c(F)c(O)n2)c1 (stereo not drawn)	52.82
O=C(c1c[nH]cn1)N1CCCn2c(CN3CCCCC3)nnc2C1	51.26
Cc1cc(C)c(S(=O)(=O)Nc2c(C)nc(N(C)C)nc2C)cc1C	-46.61
COc1ccc(C(=O)N2CCOCC2c2[nH]ncc2C)cc1F (stereo not drawn)	-53.71
Cc1nn(C)c(Cl)c1C1CCCN1C(=O)c1cnc[nH]1 (stereo not drawn)	8.37
Cc1ccc(S(=O)(=O)N2CCC(Oc3cccnn3)CC2)c(C)c1	71.06
Cc1noc(C)c1CN1CC[C@H]2OCC[C@@H](C(=O)N3CCCO3)[C@H]2C1	59.08
CC(=O)N1C(CN2CCCC2)C[C@@H]2CN(C(=O)c3ccoc3)CC[C@@H]21 (stereo partly drawn)	4
O=C(c1cccnc1)N1CCC2(CC1)CCN(c1ccsc1)C2=O	-8.05
Cc1cnn(CC2CCCCN2C(=O)CN(C)C2CC2)c1 (stereo not drawn)	21.31
CCOC(=O)N1CCC(Oc2ccc(C(F)(F)F)cn2)CC1	30.98
O=C(O)c1ccccc1-c1ccc(CN2CC(c3ccncn3)C2)o1	-44.74
O=C(NCCN1CCOCC1)c1ccc(-c2ccc(F)cc2)nc1O	58.75
Cc1cc2nc(SCC(=O)N3CCOCC3)n(CC(C)C)c(=O)c2[nH]1	50.74
Cc1nc(CNCc2c(C)nn(C)c2N2CCOCC2)cs1	-14.3
N#Cc1csc(CNCCOc2ccc(Cl)cn2)c1	10.91
CC(C)c1ccc(NS(=O)(=O)C=c2[nH]c(=O)n3cccc3c2=O)cc1	9.43
Cc1c(CCC(=O)N2CCCC2c2ccnc(N(C)C)c2)cnn1C (stereo not drawn)	24.13
O=C(Nc1nncs1)C1CSCN1C(=O)C1CCCC1 (stereo not drawn)	-67.78
CCc1nn(C)c(Cl)c1CN1CCN(c2ccc(C(N)=O)cn2)CC1	33.16
Fc1cccc(N2CCCC3(CN(Cc4cccnc4)CCO3)C2)c1 (stereo not drawn)	-18.59

SMILES	INHIBITION [%]
CC(C)(O)CN1CCN(C(=O)c2cccn2Cc2ccccc2)CC1	-36.56
O=C(NCc1ccccn1)NCC(c1ccco1)N1CCCC1 (stereo not drawn)	53.61
CCc1nnc2n1CCN(Cc1csc(NC(C)=O)n1)C2	-5.09
COCc1cc(CNC(=O)c2c(O)cccc2O)n[nH]1	30.93
CC(C)N1[C@@H](C(=O)NCC2CC2)C[C@@H]2CN(Cc3ccco3)C[C@@H]21	28.2
O=C(NCCCN1CCOCC1)c1ccnc(OCc2ccccc2)c1	-47.27
Cn1ccnc1-c1cn(CCCc2csc(N)n2)nn1	-21.39
COc1ccccc1C(C)(C)NC(=O)c1ccc(F)c(NC(C)=O)c1	38.49
N#CC1(NC(=O)CNCCn2cccn2)CCCCC1	-45.11
CC(C)(C)CCNc1nccc(-c2c[nH][nH]c2=O)n1	22.5
CC(CC(=O)NCCCn1cccn1)c1cccnc1 (stereo not drawn)	74.51
Cc1ccsc1C(O)CNC(=O)Cc1ccc(S(=O)(=O)C(C)C)cc1 (stereo not drawn)	16.03
CS(=O)(=O)CCN(Cc1cccc(O)c1)C1CCC(O)CC1 (stereo not drawn)	50.4
O=C1NCCN1C1CCCN(Cc2coc(-c3ccc(F)cc3)n2)C1 (stereo not drawn)	60.21
O=C1CO[C@@H]2CN(C3CCOCC3)C[C@H]2N1Cc1cccc(F)c1	2.98
CC(C)NC(=O)CS(=O)(=O)Cc1cc(Cl)c2c(c1)OCCO2	14.82
NC(=O)C1CN(C(=O)Nc2ccccc2SC(F)(F)F)CCO1 (stereo not drawn)	-20.93
O=C1[C@@H]2CCN(Cc3ccoc3)C[C@@H]2OCCN1Cc1cccc(F)c1	20.41
CCOc1ccc(C(F)(F)F)cc1NC(=O)NCc1noc(C)n1	-40.82
COCC(c1cccc(C(F)(F)F)c1)N(C)C(=O)c1cc(C)n[nH]1 (stereo not drawn)	51.21
Cc1ccc2nc(CN(C)Cc3n[nH]c4c3CCCCC4)[nH]c2c1C	-17.01
Cc1ncsc1CN1C[C@@H]2COC[C@]2(C(=O)NCc2ccccn2)C1	-0.27
CCCn1c(O)nnc1SCC1OCCc2ccccc21 (stereo not drawn)	-10.86
COc1ccc(C(=O)CCc2nc(C3CC3)no2)cc1	9.43
NC(=O)NC(=O)C(c1ccccc1)N1CCN(Cc2ccsc2)CC1 (stereo not drawn)	50.3
CC(C)c1nnc(NC(=O)CCC(=O)NCC2CCCO2)s1 (stereo not drawn)	4.39
